In the library only some 11% were active in any assay of this set; here they are far more common.
PI5P4Ka inh: inhibitors of human PI5P4K alpha; AID 652105; max response, %; PI5P4Kalpha enzyme, ADP-Glo luminescence, 60 min; stronger effect = lower value; 330,000 tested, 1.2% active; active = max response of -50% or lower; inconclusive = between -30% and -50%; inactive = -30% or higher; also: value at the top dose of about 77 µM; % is scaled to controls: 0 for no effect and ±100 for the full control effect
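Human PI5P4Kalpha with substrate in 0.038 M HEPES pH 7.4, 0.28 mM EGTA, 0.1% CHAPS, 5% DMSO; reaction started with 5 microM ATP (final), 60 min at room temperature. ADP formed read by ADP-Glo luminescence.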
L3MBTL1 block: inhibitors of human L3MBTL1; 230,000 tested, 0.66% active; Q9Y468; AID 485360; AlphaScreen L3MBTL1–H3K9me1 peptide binding; Potency, µM (titrated, usually from 57.1 µM), for inactives: top-dose activity, negative = inhibition, actives largely listed as inhibitors; also: potency is read from the fitted curve at half-maximal effect; % is scaled to controls: 0 for no effect and ±100 for the full control effect; nearly all actives have a fitted effect of over 60% in size
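AlphaScreen proximity signal between nickel-chelate acceptor and streptavidin donor beads (final 10 ug/mL) reports binding of 50 nM L3MBTL1 to 75 nM biotin-H3 K9me1 peptide; complex incubated with compounds 30 min at room temperature; cefsulodin titration as control.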
G9a block: inhibitors of human histone lysine methyltransferase G9a | G9a H3K9 monomethylation, AlphaScreen, 2 h | Potency, µM (doses to about 102 µM), for the others: at the top dose activity, negative = inhibition, actives largely listed as inhibitors | 350,000 tested, 8.8% active; also: potency is read from the fitted curve at half-maximal effect; % is scaled to controls: 0 for no effect and ±100 for the full control effect; nearly all actives have a fitted effect of over 75% in size
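G9a (20 nM) was preincubated 15 min with compound, then reacted 2 h at room temperature with 500 nM biotin-H3K9 peptide and 20 µM SAM. Monomethyl-H3K9 detected by AlphaScreen using anti-H3K9me1 antibody.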
JMJD2A Tudor: blocks the human JMJD2A Tudor domain | AID 504339 | Potency, µM (series often up to 114 µM), for inactives: at the highest dose activity change, negative = inhibition, usual class: inhibitors | 390,000 tested, 4.4% active | AlphaScreen JMJD2A-Tudor / H3K4me3 peptide binding; also: potency is read from the fitted curve at half-maximal effect; % is scaled to controls: 0 for no effect and ±100 for the full control effect; nearly all actives have a fitted effect of over 50% in size
HP1b binding inh: inhibitors of HP1-beta chromodomain binding to methylated histone tails; Potency, µM (titrated, usually from 114 µM), for the others: at the highest dose activity change, negative = inhibition, most hits filed as inhibitors; P83916; AID 540317; 390,000 tested, 0.56% active; AlphaScreen HP1-beta / biotin-H3K9me3 peptide binding; also: potency is read from the fitted curve at half-maximal effect; nearly all actives have a fitted effect of over 70% in size
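Compound inhibition of the preformed complex between 50 nM HP1-beta and 50 nM biotinylated H3K9me3 peptide was read by AlphaScreen. Buffer was PBS pH 7.4 with 0.01% Tween-20. Incubations ran 30 min at room temperature, with 10 ug/mL donor/acceptor beads.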
BAZ2B inh: BAZ2B (human) inhibition; Q9UIF8; AlphaScreen BAZ2B-H3K14Ac peptide displacement; 360,000 tested, 4.4% active; Potency, µM (top dose mostly 114 µM), without a hit: at the top dose activity change, negative = inhibition, actives largely listed as inhibitors; also: potency is read from the fitted curve at half-maximal effect; % is scaled to controls: 0 for no effect and ±100 for the full control effect; nearly all actives have a fitted effect of over 60% in size
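AlphaScreen luminescence quantifies BAZ2B engagement of H3K14Ac peptide; the protein and biotinylated peptide are both at 50 nM final, buffer PBS pH 7.4 with 0.01% Tween-20, all steps at room temperature.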
Starred values were filed as active, the others as inactive; ! = not confirmed by another sample; [ ] = dose if it differs, or a comment. Unless noted, calls follow the shape of the dose curve; as a rule, active = well fitted inhibition curve with a large enough effect; inconclusive = small, poorly fitted or top-dose-only effect; inactive = no such curve, though single readings can be large or run the other way.

For CC(C)NC(=O)N1CCCC2(CCN(C(=O)Oc3ccccc3)CC2)C1 the results were G9a block 35%[12.7 µM].
O=C1NC(=O)C(=Cc2ccc(OCC(=O)N3CCOCC3)cc2)C(=O)N1 was read as PI5P4Ka inh inconclusive, L3MBTL1 block -6%, G9a block inconclusive, JMJD2A Tudor -11%, HP1b binding inh 54% and BAZ2B inh -4%.
Screening O=C(N/N=C/c1c(O)n(Cc2ccco2)c(=O)[nH]c1=O)c1ccccc1O returned PI5P4Ka inh -83*, G9a block inconclusive, JMJD2A Tudor 79µM*, HP1b binding inh 7% and BAZ2B inh inconclusive.
Brc1cc2c(cc1CN1CCN(c3ccccc3)CC1)OCCO2 was read as PI5P4Ka inh 26, G9a block inconclusive, JMJD2A Tudor inconclusive, HP1b binding inh -11%[57 µM] and BAZ2B inh inconclusive.
`CC(Cc1ccccc1)NC(=O)CN1CCCC1=O` (stereo unspecified) gave PI5P4Ka inh 5, L3MBTL1 block 0%, G9a block inconclusive, JMJD2A Tudor 2%, HP1b binding inh 23% and BAZ2B inh -19%.
Screening COc1ccc(/C=C2/C(=O)N(c3ccccc3)N=C2C)cc1 returned PI5P4Ka inh 2, JMJD2A Tudor 20µM* and HP1b binding inh 50µM*.
`CNCCc1c[nH]c2ccccc12` gave PI5P4Ka inh 10, L3MBTL1 block 10%, G9a block 28µM*, JMJD2A Tudor -17%, HP1b binding inh 29% and BAZ2B inh -21%.
Screening O=C1NCCOC(=O)[C@H](Cc2ccc(F)cc2)CC/C=C/C[C@H]1CC(=O)N(CCO)Cc1ccccc1 returned PI5P4Ka inh 1, L3MBTL1 block 2%, JMJD2A Tudor -14% and HP1b binding inh 28%.
O=P(O)(O)C(Cl)(Cl)P(=O)(O)O was read as G9a block -9%[12.7 µM].
For O=c1[nH]c(N2CCN(Cc3ccc4c(c3)OCO4)CC2)nc2c1CCC2 the results were PI5P4Ka inh 0, G9a block 1%[12.7 µM], JMJD2A Tudor -12%, HP1b binding inh 40% and BAZ2B inh 4%.
`NCCCCC(NC(CCc1ccccc1)C(=O)O)C(=O)N1CCCC1C(=O)O` (stereo unspecified) gave G9a block -46%[2.33 µM].
For O=C(Nc1ccc(OC(F)(F)F)cc1)Oc1ccccc1N1CCCCC1 the results were PI5P4Ka inh 2, JMJD2A Tudor -1%, HP1b binding inh 46% and BAZ2B inh -1%.
For CC(c1ccccc1)n1cncc1C(=O)N1CCCC1=O (stereo unspecified) the results were L3MBTL1 block 2%, G9a block 50µM*, JMJD2A Tudor inconclusive, HP1b binding inh 16% and BAZ2B inh inconclusive.
Screening Cc1nc(C(=O)O)nn1-c1ccc([N+](=O)[O-])cc1 returned PI5P4Ka inh -3, L3MBTL1 block 8%, G9a block 50µM*, JMJD2A Tudor 5%, HP1b binding inh 19% and BAZ2B inh inconclusive.
CSc1ccc(CN2CCN(c3ccccc3C)CC2)cc1 was read as PI5P4Ka inh -2, L3MBTL1 block -4%, G9a block 13µM*, JMJD2A Tudor 4.5µM*, HP1b binding inh -12% and BAZ2B inh inconclusive.
For Cc1cccc(N2CCc3c2nc2ccccc2c3N)c1 the results were PI5P4Ka inh -5, L3MBTL1 block -1%, G9a block inconclusive, JMJD2A Tudor 3.2µM*!, HP1b binding inh inconclusive and BAZ2B inh inconclusive.
Screening CCOC(=O)c1c(C)c(P(=S)(N2CCOCC2)N2CCOCC2)n(C)c1C returned PI5P4Ka inh 7, L3MBTL1 block -5%, G9a block 6.3µM*, JMJD2A Tudor -25%, HP1b binding inh inconclusive and BAZ2B inh inconclusive.
`CN1C(=O)[C@@H](NC(=O)c2cc3ccccc3[nH]2)N=C(c2ccccc2)c2ccccc21` gave G9a block 5%[59 µM].
COc1ccccc1N=Nc1ccc(N)c(C)c1 was read as PI5P4Ka inh 5, G9a block 24%[2.33 µM], JMJD2A Tudor 45µM*, HP1b binding inh inconclusive and BAZ2B inh 35µM*.
Screening CCc1ccc(CN2CCN(Cc3ccc(SC)cc3)CC2)cc1 returned PI5P4Ka inh -4, G9a block 3.5µM*, JMJD2A Tudor inconclusive, HP1b binding inh inconclusive and BAZ2B inh 40µM*.
For CN1CCC23CCCC[C@H]2C1Cc1ccc(O)cc13 (stereo partly specified) the results were G9a block 24%[12.7 µM].
For CN1C2CC(OC(=O)C(CO)c3ccccc3)CC1C(O)C2 (stereo unspecified) the results were G9a block -38%[2.33 µM].
Screening CCCC(=O)c1c(O)[nH]c(=O)[nH]c1=O returned G9a block -34%[12.7 µM], JMJD2A Tudor 18µM*, HP1b binding inh 19% and BAZ2B inh inconclusive.
For COC1=CC(=O)O[C@@H](/C=C\c2ccccc2)C1 the results were G9a block 29%[21.5 µM].
Screening COc1ccc(C=C2C(=O)NC(=S)NC2=O)cc1 returned PI5P4Ka inh -64*, JMJD2A Tudor 89µM* and HP1b binding inh inconclusive.
Screening CC(C)N1CCN(Cc2ccccc2C(F)(F)F)CC1CCO (stereo unspecified) returned PI5P4Ka inh 4, L3MBTL1 block inconclusive, G9a block 19%, JMJD2A Tudor -13%, HP1b binding inh 5% and BAZ2B inh -14%.
For COc1ccccc1CNCCc1ccc(F)cc1 the results were PI5P4Ka inh 3, G9a block -12%, JMJD2A Tudor 32µM*, HP1b binding inh inconclusive and BAZ2B inh 50µM*.
Screening CNCCc1ccc(OC)c(OC)c1 returned PI5P4Ka inh 13, G9a block inconclusive, JMJD2A Tudor -1%, HP1b binding inh 35% and BAZ2B inh -7%.
`Cc1ccc(-n2c(O)c(C=NCc3ccco3)c(=O)[nH]c2=S)cc1C` gave PI5P4Ka inh -25, L3MBTL1 block 32µM*, G9a block inconclusive, JMJD2A Tudor -25%, HP1b binding inh 21% and BAZ2B inh inconclusive.
Cc1ccc(N2C(=O)NC(=O)/C(=C\c3cnc(-c4ccccc4)nc3)C2=O)cc1 was read as PI5P4Ka inh inconclusive, L3MBTL1 block 1%, G9a block inconclusive, JMJD2A Tudor inconclusive, HP1b binding inh -19% and BAZ2B inh 1%.

Source: PubChem
